Rows were chosen to be rich in hits. Some 14% of all compounds tested hit in one or more screens of this group.
CRE-bla Fsk: alters forskolin-stimulated CRE reporter signaling in CHO cells; CHO CRE-bla reporter (cAMP response element driving beta-lactamase), forskolin EC10, beta-lactamase ratio; Potency, µM (top dose mostly 38.2 µM), for the others: at the top dose activity change, negative = inhibition, usual class: activators; 71,000 compounds, 2.5% hits; AID 662; active = well fitted activation curve with a large enough effect in the signal ratio, with a control signal flat, not every such curve was filed as active; inconclusive = small, poorly fitted or top-dose-only effect, or effect the other way, or a change in a side signal; the % refers to the signal ratio; note: potency is the fitted concentration of half-maximal effect; % of control where 0% means no effect
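Using CellSensor CRE-bla CHO cells in Opti-MEM with 0.5% dialyzed FBS, compounds were titrated with EC10 NKH 477 for 3 h at 37 °C. CCF4 ratio (460/530 nm) gave %Activity; AC50 derived.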
AID923: qHTS Assay for Allosteric/Competitive Inhibitors of Caspase-1: Spectroscopic Profiling in AFC Spectral Region. AID 923, 2007. Potency, µM (titrated, usually from 57.5 µM), for the others: at the highest dose fluorescence increase, actives largely listed as activators. 75,000 compounds, 1.1% hits. compound fluorescence, AFC spectral region (405/520 nm); note: potency is the fitted concentration of half-maximal effect; 0% is about no effect
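Baseline compound fluorescence (AFC region, 405 nm ex/520 nm em) taken from the intercept of kinetic reads with 50 nM caspase-1 and 5 uM Ac-WEHD-AFC; normalized to an on-plate AFC standard curve; compounds titrated up to 57 uM.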
HSD17B inhib: HSD17B dehydrogenase inhibition; Potency, µM (titrated, usually from 57.1 µM), without a hit: top-dose activity change, negative = inhibition, hits mostly inhibitors; Q99714; 75,000 compounds, 7.6% hits; recombinant HSD17B10, NADH fluorescence kinetic;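 note: the protocol describes HADH2 (HSD17B10) and not the HSD17B4 of the title; potency is the fitted concentration of half-maximal effect; % is set by controls: 0 for no effect and ±100 for the full control effect; nearly all actives have a fitted effect of over 70% in size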
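His-tagged E. coli-expressed HADH2 at 20 nM in 100 mM Tris-HCl pH 9.0 with 0.01 % Tween-20, preincubated 15 min with compound at room temperature. Reaction with 1 mM NAD+ and 90 uM beta-hydroxybutyryl coenzyme A; NADH fluorescence (360/450 nm) read kinetically over 4 min, last minus first point.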
HADH2 inh: blocks human hydroxyacyl-CoA dehydrogenase type II | Q99714 | recombinant HADH2, NADH fluorescence, beta-hydroxybutyryl-CoA | 73,000 compounds, 3.4% hits | Potency, µM (titrated, usually from 57.1 µM), for inactives: top-dose activity change, negative = inhibition, usual class: inhibitors; note: potency is the fitted concentration of half-maximal effect; % is set by controls: 0 for no effect and ±100 for the full control effect; nearly all actives have a fitted effect of over 60% in size
Target sequence (Q99714 whole entry, looked up, one chain of several): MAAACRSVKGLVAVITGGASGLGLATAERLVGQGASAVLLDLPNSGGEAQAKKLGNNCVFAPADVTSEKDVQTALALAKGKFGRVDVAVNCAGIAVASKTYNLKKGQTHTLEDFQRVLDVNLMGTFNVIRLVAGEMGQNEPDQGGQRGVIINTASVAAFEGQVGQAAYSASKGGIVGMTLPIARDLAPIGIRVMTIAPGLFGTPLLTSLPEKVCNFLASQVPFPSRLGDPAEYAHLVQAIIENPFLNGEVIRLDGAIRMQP
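Activity measured as NADH fluorescence gain (360/450 nm), taken as the change between first and last reads of a 4-min kinetic run. Conditions: pH 9.0 Tris buffer, 20 nM E. coli-expressed His-tagged enzyme, 1 mM NAD+, 90 uM beta-hydroxybutyryl-CoA; 15-min compound preincubation.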
4-MU autofl: compounds fluorescent in 4-MU spectral region | compound autofluorescence, 340/450 nm, 4-MU equivalents; stronger effect = higher value | max dye-equivalent concentration, M | 59,000 compounds, 11% hits | AID 589; in the data active = max dye-equivalent concentration above about 10 nM; inconclusive = mostly about 1.1 nM to 9.6 nM
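Compounds in 100 mM Tris, pH 8.0, sat 15 min at room temperature before fluorescence was read at 340 nm excitation/450 nm emission; a per-plate six-point 4-MU standard curve converted signals to dye-equivalent concentration at each compound concentration.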
A350 autofl: compounds fluorescent in Alexa 350 spectral region. 59,000 compounds, 11% hits. max dye-equivalent concentration, M. Compound autofluorescence, 340/450 nm, Alexa 350 dye-equivalents; stronger effect = higher value; in the data active = max dye-equivalent concentration above about 10 nM; inconclusive = mostly about 1.1 nM to 9.6 nM
Numbers without * were called inactive; [ ] = remark or other dose. Unless noted, calls come from the whole dose curve; as a rule, active = well fitted curve in the direction sought with a large enough effect; inconclusive = small, poorly fitted or top-dose-only effect, or another doubt; inactive = no such curve, though single readings can be large; an effect the other way counts as inactive or inconclusive.

What do the screens show for `Cc1sc2ncnc(OCC(=O)NCC3CCCO3)c2c1C` (configuration not stated)?
CRE-bla Fsk: -2%; AID923: 1%; HSD17B inhib: -6%; HADH2 inh: 6%; 4-MU autofl: inactive; A350 autofl: inactive

How did O=C(CN(Cc1ccc(F)cc1)C(=O)Cn1nnc2ccccc21)NCC1CCCO1 (configuration not stated) do in these assays?
CRE-bla Fsk: -9%; AID923: -1%; HSD17B inhib: 8%; HADH2 inh: 12%; 4-MU autofl: inactive; A350 autofl: inactive

Results for CC(=O)C(C)Oc1ccc2c3c(c(=O)oc2c1)CCCC3 (configuration not stated) ?
CRE-bla Fsk: inconclusive; AID923: -1%; HSD17B inhib: 25µM*; HADH2 inh: inconclusive

How did Cc1ccn2cc(-c3ccc(S(=O)(=O)N4CCOCC4)cc3)nc2c1 do in these assays?
CRE-bla Fsk: 11%; AID923: 11%; HSD17B inhib: 25µM*; HADH2 inh: 4µM*

Results for Cn1nc(-c2ccc(Cl)cc2)c2cc(C(=O)N3CCCC3)sc21 ?
CRE-bla Fsk: 1%; AID923: 0%; HSD17B inhib: -8%; HADH2 inh: -7%

Results for CCCCCCC1C(C#N)=C(N)OC2=C1C(=O)CCC2 (configuration not stated) ?
CRE-bla Fsk: inconclusive; AID923: -4%; HSD17B inhib: 32µM*; HADH2 inh: inconclusive

What do the screens show for `Cc1ccc2[nH]c(=O)c(CN(CCCO)S(=O)(=O)c3c(C)ccc4nsnc34)cc2c1`?
CRE-bla Fsk: -3%; AID923: 0%; HSD17B inhib: 5%; HADH2 inh: 2%; 4-MU autofl: inactive; A350 autofl: inactive

What do the screens show for `CC(=O)Nc1ccc(S(=O)(=O)N2CCN(c3cc(C)nc4ccccc34)CC2)cc1`?
CRE-bla Fsk: 7%; AID923: 1%; HSD17B inhib: -25%; HADH2 inh: -4%; 4-MU autofl: inactive; A350 autofl: inactive

How did COc1ccc(S(=O)(=O)NCCSCc2ccco2)cc1Cl do in these assays?
CRE-bla Fsk: -17%; AID923: 2%; HSD17B inhib: inconclusive; HADH2 inh: -22%; 4-MU autofl: inactive; A350 autofl: inactive

How did Cc1cc(NC(=O)c2cc(-c3ccc4c(c3)OCO4)on2)n(-c2ccccc2)n1 do in these assays?
CRE-bla Fsk: 4%; AID923: 2%; HSD17B inhib: -19%; HADH2 inh: 19%; 4-MU autofl: 1.4e-08M*; A350 autofl: 1.3e-08M*

How did COCCNC(=O)C(c1ccc(C)o1)N(C(=O)c1snc(C(N)=O)c1N)c1ccc(C)cc1 (configuration not stated) do in these assays?
CRE-bla Fsk: -8%; AID923: 4%; HSD17B inhib: 32µM*; HADH2 inh: -10%; 4-MU autofl: 8.6e-08M*; A350 autofl: 7.3e-08M*

How did CN1CCCC2(CCN(C(=O)c3cccn3C)CC2)C1 do in these assays?
CRE-bla Fsk: -7%; AID923: 2%; HSD17B inhib: 7%; HADH2 inh: 5%; 4-MU autofl: inactive; A350 autofl: inactive

Results for COC(=O)[C@@H]1CC[C@H](C)[C@@H](c2ccc(C)cc2)N1C(=O)c1ccc(/C=N\O[C@@H](C)c2cc(-c3c(C)cc(C)cc3C)no2)cc1 ?
AID923: 5%[11.5 µM]; HSD17B inhib: 2%[11.4 µM]; HADH2 inh: 3%[11.4 µM]

How did Cn1ccnc1Sc1nc2ccccc2nc1NS(=O)(=O)c1ccccc1 do in these assays?
CRE-bla Fsk: inconclusive; AID923: 5%; HSD17B inhib: -13%; HADH2 inh: inconclusive; 4-MU autofl: 1.1e-08M*; A350 autofl: 1.5e-08M*

Results for CC(C)CNC(=O)COc1ccc2c3c(c(=O)oc2c1)CCC3 ?
CRE-bla Fsk: 18%; AID923: -1%; HSD17B inhib: 13µM*; HADH2 inh: inconclusive; 4-MU autofl: inconclusive; A350 autofl: inconclusive

Results for COc1ccc(CC(NC(C)=O)C(=O)NC2CCN(c3c4c(nc5ncnn35)CCC4)CC2)cc1 (configuration not stated) ?
CRE-bla Fsk: inconclusive; AID923: 0%; HSD17B inhib: 5%; HADH2 inh: 2%; 4-MU autofl: inactive; A350 autofl: inactive

Results for Cc1nc(N2CCC(C)CC2)c2c(C)c(C(=O)O)sc2n1 ?
CRE-bla Fsk: inconclusive; AID923: 0%; HSD17B inhib: -5%; HADH2 inh: 0%; 4-MU autofl: inactive; A350 autofl: inactive

What do the screens show for `O=c1c2ccccc2nc(SCc2cn3ccsc3n2)n1-c1ccccc1F`?
CRE-bla Fsk: 5µM*; AID923: -2%; HSD17B inhib: -2%; HADH2 inh: 10%; 4-MU autofl: inactive; A350 autofl: inactive

What do the screens show for `CCN1CCCC1CNC(=O)c1cc2c(-c3ccc(Cl)cc3)nn(C)c2s1` (configuration not stated)?
CRE-bla Fsk: inconclusive; AID923: 0%; HSD17B inhib: 25µM*; HADH2 inh: inconclusive

How did CCOC(=O)CNC(=O)c1cn(C)c(=O)c2cc(OC)c(OC)cc12 do in these assays?
CRE-bla Fsk: inconclusive; AID923: 0%; HSD17B inhib: -8%; HADH2 inh: 1%; 4-MU autofl: inactive; A350 autofl: inactive

Results for CS(=O)(=O)Nc1cccc(-c2nc(-n3ccnc3)c3ccccc3n2)c1 ?
CRE-bla Fsk: inconclusive; AID923: 4%; HSD17B inhib: 2%; HADH2 inh: -1%; 4-MU autofl: inactive; A350 autofl: inactive

How did CCOC(=O)N1CCC(NC(=O)c2cc3c(-c4ccc(Cl)cc4)nn(C)c3s2)CC1 do in these assays?
CRE-bla Fsk: -3%; AID923: 0%; HSD17B inhib: 25µM*; HADH2 inh: -1%

How did OCCNCCO do in these assays?
CRE-bla Fsk: -10%; AID923: 1%; HSD17B inhib: 32µM*; HADH2 inh: 30%

How did COCCN=C1OC(=O)N2C(=O)C3=C4C(C[C@H]5C(=O)N(CC(=O)OC)C(=O)[C@H]5[C@H]4[C@@]12Cc1ccccc1)[C@H]1C(=O)N(CC(=O)OC)C(=O)[C@H]1[C@H]3C (some centres not stated) do in these assays?
AID923: 4%; HSD17B inhib: 15%

Results for CCOC(=O)N1CCN(c2ncnc3c2oc2nc(CC(C)C)c4c(c23)CCC4)CC1 ?
CRE-bla Fsk: 0%; AID923: 1%; HSD17B inhib: 10%; HADH2 inh: 1%; 4-MU autofl: 3.9e-08M*; A350 autofl: 5.1e-08M*

Results for CCOC(=O)CSC1=C(C#N)C(c2ccccc2C)C2=C(CCCC2=O)N1 (configuration not stated) ?
CRE-bla Fsk: inconclusive; AID923: 0%; HSD17B inhib: 58%; HADH2 inh: -29%; 4-MU autofl: 7.4e-08M*; A350 autofl: 7.4e-08M*

How did CC1CC(C)CN(c2oc(-c3ccccc3Cl)nc2C#N)C1 (configuration not stated) do in these assays?
CRE-bla Fsk: inconclusive; AID923: 1%; HSD17B inhib: 25µM*; HADH2 inh: 1.6µM*; 4-MU autofl: 5.7e-08M*; A350 autofl: 5.4e-08M*

What do the screens show for `c1ccc2c(c1)NC(c1ccncc1)n1c-2nc2ccccc21` (configuration not stated)?
4-MU autofl: 5.1e-07M*; A350 autofl: 5.8e-07M*

Compound activity as filed in PubChem.
